Data published in the supplement of paper PMC6555819.

Columns and labels:
Assay in all cases: PBM binding z-score (relative to random genomic background probes); higher = stronger binding; sequences stand for … in GC…GCGATTGACAGCGTAGAATGAAGG
[1] = tested on: FXR:RXRa (NR concentration 270 nM, RXRa partner concentration 90 nM)
Outline: (§1)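 Probes were double-stranded and carried 34-nt variable regions with direct-repeat seeds, single-nucleotide variants, half-site ablations and random human genomic background sequences, printed on custom Agilent 4×180K protein-binding microarrays. Arrays were incubated 1 h with ligand-free nuclear receptor dimers in PBS pH 7.4, 2% milk, 0.02% Triton X-100, 1 mM DTT, 0.2 mg/mL BSA and 0.4 mg/ml salmon testes DNA. Antibodies against each partner (one per run) detected binding, and scanned fluorescence was regression-normalized. Binding z-scores use the random background probes as reference.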

[2] = tested on: LXRa:RXRa (NR concentration 270 nM, RXRa partner concentration 90 nM)
Outline: as §1

[3] = tested on: LXRa homodimer (NR concentration 270 nM)
Outline: as §1

[4] = tested on: LXRb:RXRa (NR concentration 270 nM, RXRa partner concentration 90 nM)
Outline: as §1

[5] = tested on: LXRb homodimer (NR concentration 270 nM)
Outline: as §1

[6] = tested on: PPARa:RXRa (NR concentration 270 nM, RXRa partner concentration 90 nM)
Outline: as §1

[7] = tested on: PPARg:RXRa (NR concentration 180 nM, RXRa partner concentration 90 nM)
Outline: as §1

[8] = tested on: PPARg:RXRa 270nM:90nM, anti-RXR (NR concentration 270 nM, RXRa partner concentration 90 nM)
Outline: as §1

[9] = tested on: PPARg:RXRa 30nM:10nM, anti-RXR (NR concentration 30 nM, RXRa partner concentration 10 nM)
Outline: as §1

[10] = tested on: PPARg:RXRa 90nM:30nM, anti-RXR (NR concentration 90 nM, RXRa partner concentration 30 nM)
Outline: as §1

[11] = tested on: PPARg:RXRa DBDmut IVT, anti-RXR (DBD mutation: RXRa K156A/R161A, NR concentration 270 nM, RXRa partner concentration 90 nM)
Outline: as §1

[12] = tested on: PPARg:RXRa IVT, anti-PPARg (NR concentration 270 nM, RXRa partner concentration 90 nM)
Outline: as §1

[13] = tested on: PPARg DBDmut:RXRa IVT, anti-PPARg (DBD mutation: PPARg1 K132A/R137A, NR concentration 270 nM, RXRa partner concentration 90 nM)
Outline: as §1

[14] = tested on: PPARg DBDmut IVT, anti-PPARg (DBD mutation: PPARg1 K132A/R137A, NR concentration 270 nM)
Outline: as §1

[15] = tested on: PPARg homodimer (NR concentration 180 nM)
Outline: as §1

[16] = tested on: PXR:RXRa (NR concentration 270 nM, RXRa partner concentration 90 nM)
Outline: as §1

[17] = tested on: PXR homodimer (NR concentration 270 nM)
Outline: as §1

[18] = tested on: RARa:RXR (NR concentration 270 nM, RXRa partner concentration 90 nM)
Outline: as §1

[19] = tested on: RARa homodimer (NR concentration 270 nM)
Outline: as §1

[20] = tested on: RARb:RXRa (NR concentration 270 nM, RXRa partner concentration 90 nM)
Outline: as §1

Sequence	PBM binding z-score [1]	PBM binding z-score [2]	PBM binding z-score [3]	PBM binding z-score [4]	PBM binding z-score [5]	PBM binding z-score [6]	PBM binding z-score [7]	PBM binding z-score [8]	PBM binding z-score [9]	PBM binding z-score [10]	PBM binding z-score [11]	PBM binding z-score [12]	PBM binding z-score [13]	PBM binding z-score [14]	PBM binding z-score [15]	PBM binding z-score [16]	PBM binding z-score [17]	PBM binding z-score [18]	PBM binding z-score [19]	PBM binding z-score [20]
GCCGCTAGGTCAACTGATGGTCAGCTAAAGCTCG	3.97	3.16	0.212	1.89	-0.472	3.71	2.44	3.07	0.658	1.82	4.39	3.8	-0.418	-0.213	1.56	1.55	-0.4	3.04	0.102	4.35
CCTTTCGGGTCACTGACAGGTTATAGCATTTGGA	5.71	4.35	0.279	3.33	0.0515	5.09	3.95	4.25	1.43	3.06	3.4	3.43	0.931	0.0693	2.97	3.79	0.121	4.74	0.858	4.04
TTACCAAGGTGAGCTGAAGTCGTTGATCCAACTC	-0.293	-0.529	-0.801	-0.542	-1.23	0.187	-0.231	0.143	-0.185	0.0287	0.859	1.48	-0.768	-0.947	-0.94	-0.181	-0.685	-0.105	-0.713	0.929
TCTTGTAGATCACCAGGAGGTTAAGAAAGATCGA	0.307	1.28	-0.0899	0.866	-0.174	1.39	-0.000569	1.19	2.45	1.52	1.92	1.27	0.392	0.634	-0.00402	0.915	-0.00438	1.15	-0.698	0.672
CGTGAAAGTTCAACTAAGGTAACGTAAAGCACGC	6.32	6.09	4.26	3.89	1.84	4.98	3.58	4.78	1.6	3.39	-0.0451	1.86	0.513	0.603	2.63	5.31	3.52	3.81	1.22	5.19
CAAACTAGGTCACCGGAAGGTCAAAGCCCGCATG	6.08	5.95	4.27	5.11	1.45	6.06	9.85	7.89	5.9	7.57	8.25	8.78	2.12	2.03	5.32	5.67	1.53	7.16	2.71	5.32
